“And” between values parts separate entries of the source, which are not always exact repeats. Identical values can stand only once. Results filed as inconclusive are left out. Unmarked numbers belong to inactive results. The source made the active and inactive calls. Unless noted, calls follow the shape of the dose curve; as a rule, active = well fitted curve in the direction sought with a large enough effect; inconclusive = small, poorly fitted or top-dose-only effect, or another doubt; inactive = no such curve, though single readings can be large; an effect the other way counts as inactive or inconclusive.
Molecular target: Dual specificity protein kinase CLK4 (Homo sapiens) (UniProt Q9HAZ1)
Sequence (Q9HAZ1 whole entry, looked up): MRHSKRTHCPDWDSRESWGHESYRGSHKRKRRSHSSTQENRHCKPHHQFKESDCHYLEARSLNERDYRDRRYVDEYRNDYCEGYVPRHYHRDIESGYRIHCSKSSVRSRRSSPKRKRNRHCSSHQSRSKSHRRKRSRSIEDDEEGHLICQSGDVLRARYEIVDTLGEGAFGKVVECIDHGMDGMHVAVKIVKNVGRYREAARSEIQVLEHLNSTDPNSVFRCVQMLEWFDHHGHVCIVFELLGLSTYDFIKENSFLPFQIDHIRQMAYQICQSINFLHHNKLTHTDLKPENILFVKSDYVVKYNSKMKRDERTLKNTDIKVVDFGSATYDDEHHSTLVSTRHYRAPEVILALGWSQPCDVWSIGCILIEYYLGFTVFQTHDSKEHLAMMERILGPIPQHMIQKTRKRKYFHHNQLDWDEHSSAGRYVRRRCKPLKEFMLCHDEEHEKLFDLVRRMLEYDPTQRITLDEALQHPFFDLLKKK
Experiment: qHTS Assay for Inhibitors of CDC-like Kinase 4 (ADP-FP Assay) (AID 1795);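 also: recombinant human CLK4 phosphorylating RS repeat peptide at 1 µM ATP; % is scaled to controls: 0 for no effect and ±100 for the full control effect; nearly all actives have a fitted effect of over 60% in size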
Settings: Transcreener ADP fluorescence polarization; series mostly up to 50 µM; activity change, negative = inhibition: at the top concentration
How it was run: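 FP readout: Orange Transcreener ADP2 tracer (4 nM) plus ADP antibody, read after 30 min at room temperature. Kinase step: 6.25 nM Clk4, 100 uM RS peptide, 1 uM ATP, pH 7.5, 1 h.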

| Structure (SMILES) | activity change, negative = inhibition [%] |
| --- | --- |
| FC(F)(F)c1ccccc1-c1ccc2ncnc(N3CCOCC3)c2c1 | -14.6 |
| COCCn1c(=O)c(C)nc2cnc(Nc3ccccc3)nc21 | -12.2 |
| COc1cccc(Cn2c(=O)cnc3cnc(N4CCN(C)CC4)nc32)c1 | 3.22 |
| CN1CCN(c2ccnc(-c3ccc(N(C)C)cc3)n2)CC1 | -11.6 |
| COc1ncc2nc(-c3cccs3)c(=O)n(C)c2n1 | -2.31 |
| COc1ccccc1-c1nccc(NCc2ccccc2)n1 | 2.99 |
| CN1CCN(c2ncc3ncc(=O)n(-c4ccccc4)c3n2)CC1 | 4.36 |
| Cc1cnc(CNc2ncnc3ccc(-c4ccccc4C(F)(F)F)cc23)cn1 | -3.37 |
| COc1ccccc1CNc1ncnc2ccc(-c3cccc(C#N)c3)cc12 | -12.9 |
| FC(F)(F)c1ccccc1-c1ccc2ncnc(NCc3cccs3)c2c1 | -14.2 |
| COc1ccccc1CNc1cc(-c2cccc(C#N)c2)ncn1 | -20.6 |

Tested on: not listed separately
Experiment: qHTS Assay for Identification of Small Molecule Inducers of Hypoxia Response (AID 2120; active = well fitted curve in the direction sought with a large enough effect in the signal ratio, with a control signal flat, not every such curve was filed as active; the % refers to the signal ratio; also: 0% is about no effect)
Settings: hypoxia response reporter cells, beta-lactamase ratio readout; series mostly up to 104 µM; activation: at the top concentration
How it was run: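 Induction of beta-lactamase reporter activity was measured in CellSensor HRE-bla ME-180 cells after 17 h compound treatment at 37 degrees C, using CCF4 substrate and the 460nm/530nm emission ratio to derive AC50 values.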

| Structure (SMILES) | activation [%] |
| --- | --- |
| Cc1occc(=O)c1O | 0.244 |
| C=C(C)[C@H]1CC=C(C)C(=O)C1 | 0 |
| COS(C)(=O)=O | 0.221 |
| CC1=CC(=O)CC(C)(C)C1(O)/C=C/C(C)=C\C(=O)O (configuration not stated) | 0.916 |
| C=CC(C)(O)CCC=C(C)C (configuration not stated) | 0.645 |

Molecular target: ATP-dependent 6-phosphofructokinase (Trypanosoma brucei brucei) (UniProt O15648)
Sequence (O15648 whole entry, looked up): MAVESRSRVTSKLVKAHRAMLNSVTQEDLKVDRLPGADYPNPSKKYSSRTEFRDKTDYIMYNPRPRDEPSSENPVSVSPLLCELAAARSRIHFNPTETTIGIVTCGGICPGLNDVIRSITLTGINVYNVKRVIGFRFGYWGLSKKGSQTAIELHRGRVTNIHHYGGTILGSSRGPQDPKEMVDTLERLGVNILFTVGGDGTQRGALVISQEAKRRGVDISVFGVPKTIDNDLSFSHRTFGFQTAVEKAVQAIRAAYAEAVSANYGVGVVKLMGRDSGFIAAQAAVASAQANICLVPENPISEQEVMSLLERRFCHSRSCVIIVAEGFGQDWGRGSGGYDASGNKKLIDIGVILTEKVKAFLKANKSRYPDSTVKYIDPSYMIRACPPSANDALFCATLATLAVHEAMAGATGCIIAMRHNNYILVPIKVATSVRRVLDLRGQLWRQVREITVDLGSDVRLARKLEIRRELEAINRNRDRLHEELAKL
Experiment: qHTS Assay to Find Inhibitors of T. brucei phosphofructokinase: hit validation (AID 492961);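 also: luminescence reports ADP formed as PFK phosphorylates fructose-6-phosphate with ATP; % is scaled to controls: 0 for no effect and ±100 for the full control effect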
Settings: T. brucei PFK, ADP-Glo luminescence; series mostly up to 24.3 µM; activity change, negative = inhibition: at the top concentration
How it was run: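 Reaction: 0.1 M triethanolamine pH 8.0, 5 mM MgCl2, F6P 0.5 mM, ATP 0.1 mM, PFK 1.25 nM, 45 min RT. Read-out: ADP-Glo luminescence. Analysis: concentration-response fits, classed by r2 and efficacy.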

| Structure (SMILES) | activity change, negative = inhibition |
| --- | --- |
| C[N+](C)(C)CC(O)CC(=O)O (configuration not stated) | 12.3% [at 51.4 µM] |
| CN1CCCC[C@@H]1CCN1c2ccccc2Sc2ccc(S(C)=O)cc21 (some centres not stated) | -2.66% [at 51.4 µM] |
| CN(C)CC/C=C1\c2ccccc2CSc2ccccc21 | 3.03% |
| C[C@@H]1CCC[C@H](C)N1NC(=O)c1ccc(Cl)c(S(N)(=O)=O)c1 | 1.48% |
| CC(C)N1CCN(c2ccc(OC[C@@H]3CO[C@@](Cn4cncn4)(c4ccc(Cl)cc4Cl)O3)cc2)CC1 | 5% |

Molecular target: Ubiquitin carboxyl-terminal hydrolase 1 (Homo sapiens) (UniProt O94782)
Sequence (O94782 whole entry, looked up): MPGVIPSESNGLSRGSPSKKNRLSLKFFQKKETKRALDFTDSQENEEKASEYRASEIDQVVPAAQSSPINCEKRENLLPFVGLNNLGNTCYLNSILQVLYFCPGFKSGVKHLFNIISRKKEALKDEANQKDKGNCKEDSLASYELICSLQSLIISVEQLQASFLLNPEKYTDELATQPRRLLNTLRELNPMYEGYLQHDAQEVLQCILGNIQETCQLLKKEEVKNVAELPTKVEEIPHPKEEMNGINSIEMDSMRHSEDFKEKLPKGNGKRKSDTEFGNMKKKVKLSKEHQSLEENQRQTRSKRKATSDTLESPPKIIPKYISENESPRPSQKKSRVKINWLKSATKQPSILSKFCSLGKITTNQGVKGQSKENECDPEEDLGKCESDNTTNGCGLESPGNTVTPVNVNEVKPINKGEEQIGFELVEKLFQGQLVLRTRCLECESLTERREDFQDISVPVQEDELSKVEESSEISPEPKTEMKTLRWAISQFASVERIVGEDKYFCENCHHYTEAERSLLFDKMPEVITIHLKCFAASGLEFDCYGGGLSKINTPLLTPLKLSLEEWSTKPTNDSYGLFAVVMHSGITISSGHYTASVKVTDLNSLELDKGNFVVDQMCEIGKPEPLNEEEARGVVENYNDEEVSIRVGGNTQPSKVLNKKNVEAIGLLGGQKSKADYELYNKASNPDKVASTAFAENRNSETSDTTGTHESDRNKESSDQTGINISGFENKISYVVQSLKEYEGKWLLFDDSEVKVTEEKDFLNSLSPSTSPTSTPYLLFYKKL
Experiment: Inhibitors of USP1/UAF1: Pilot qHTS (AID 504865); also: nearly all actives have a fitted effect of over 35% in size; also: potency is read from the fitted curve at half-maximal effect;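 as to activity change, negative = inhibition: rhodamine fluorescence freed from ubiquitin-rhodamine substrate followed over time; top concentration of the series differs between compounds; % is scaled to controls: 0 for no effect and ±100 for the full control effect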
Settings: purified USP1/UAF1, Ub-rhodamine cleavage fluorescence; series mostly up to 54.9 µM; activity change, negative = inhibition: at the top concentration
How it was run: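 1nM USP1/UAF1 + cpd, 15 min RT; start w/ Ub-Rho 150nM final; kinetic FL 480/540 nm, 6 reads q60 s. Buffer 50mM HEPES pH 7.8, 0.5mM EDTA, 1mM TCEP, 0.01% Tween-20, 0.1 mg/ml BSA.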

| Structure (SMILES) | activity change, negative = inhibition | Potency |
| --- | --- | --- |
| FC(F)(F)c1ccccc1-c1ccc2ncnc(N3CCOCC3)c2c1 | -11.5% |  |
| COCCn1c(=O)c(C)nc2cnc(Nc3ccccc3)nc21 | -9.09% |  |
| COc1cccc(Cn2c(=O)cnc3cnc(N4CCN(C)CC4)nc32)c1 | -4% |  |
| C[N+](C)(C)CC(O)CC(=O)O (configuration not stated) | -8.62% [at 114 µM] |  |
| COc1ccc2ccc(=O)oc2c1 | -2.77% [at 114 µM] |  |
| CN1CCN(c2ccnc(-c3ccc(N(C)C)cc3)n2)CC1 | -11.4% |  |
| Cc1occc(=O)c1O | 1.3% [at 114 µM] |  |
| O=C(/C=C/c1ccc(O)c(O)c1)OC(Cc1ccc(O)c(O)c1)C(=O)O (configuration not stated) |  | inactive |
| O=c1ccc2ccc(O)cc2o1 | -8.82% [at 114 µM] |  |
| COc1ncc2nc(-c3cccs3)c(=O)n(C)c2n1 | -21.9% |  |
| CN1CCCC[C@@H]1CCN1c2ccccc2Sc2ccc(S(C)=O)cc21 (some centres not stated) |  | inactive |
| N#Cc1cccc(-c2ccc3ncnc(NCc4ccccc4)c3c2)c1 |  | 15.8 µM (active) |
| COC(=O)C1=CO[C@@H](C)[C@H]2CN3CCc4c([nH]c5ccccc45)[C@@H]3C[C@H]12 | -11.7% |  |
| O=C(Cc1cccs1)NC1C(=O)N2C(C(=O)[O-])=C(C[n+]3ccccc3)CSC12 (configuration not stated) |  | 79.4 µM (active) |
| Oc1ccc2c(c1)OCC1(O)Cc3cc(O)c(O)cc3C21 (configuration not stated) |  | 79.4 µM (active) |
| C=C(C)[C@H]1CC=C(C)C(=O)C1 | -2.05% [at 114 µM] |  |
| CN1C(CC(=O)c2ccccc2)CCCC1CC(O)c1ccccc1 (configuration not stated) | -2.2% [at 114 µM] |  |

| Structure (SMILES) | activity change, negative = inhibition | Potency |
| --- | --- | --- |
| CC12CC[C@@H]3c4ccc(OS(=O)(=O)O)cc4CC[C@H]3C1CCC2=O (some centres not stated) | -6.23% |  |
| CN(C)C(=O)c1ccc(-c2nc(N(C)C)c3ccccc3n2)cc1 | -8.73% [at 114 µM] |  |
| COc1ccccc1-c1nccc(NCc2ccccc2)n1 |  | 22.4 µM (active) |
| C=C[C@](C)(O)CCC=C(C)C | -7.35% [at 114 µM] |  |
| CN1CCN(c2ncc3ncc(=O)n(-c4ccccc4)c3n2)CC1 | -16.3% |  |
| COS(C)(=O)=O | -7.11% [at 114 µM] |  |
| CC1(C)SC2C(NC(=O)Cc3ccccc3)C(=O)N2C1C(=O)O (configuration not stated) | -5.37% [at 114 µM] |  |
| CN(C)CC/C=C1\c2ccccc2CSc2ccccc21 | 10.9% |  |
| Cc1cnc(CNc2ncnc3ccc(-c4ccccc4C(F)(F)F)cc23)cn1 | -12.5% |  |
| COc1ccccc1CNc1ncnc2ccc(-c3cccc(C#N)c3)cc12 | -2.7% |  |
| C#C[C@]1(O)CCC2C3CCC4=C(CCC(=O)C4)C3CC[C@@]21C (some centres not stated) | -4.88% [at 114 µM] |  |
| C[C@@H]1CCC[C@H](C)N1NC(=O)c1ccc(Cl)c(S(N)(=O)=O)c1 | 1.82% |  |
| FC(F)(F)c1ccccc1-c1ccc2ncnc(NCc3cccs3)c2c1 | -26% |  |
| COc1ccccc1CNc1cc(-c2cccc(C#N)c2)ncn1 | -15.7% |  |
| CC(C)N1CCN(c2ccc(OC[C@@H]3CO[C@@](Cn4cncn4)(c4ccc(Cl)cc4Cl)O3)cc2)CC1 | -2.05% |  |
| C=CC(C)(O)CCC=C(C)C (configuration not stated) | -7.83% [at 114 µM] |  |

Molecular target: Glucocorticoid receptor (Homo sapiens) (UniProt P04150)
Sequence (P04150 whole entry, looked up): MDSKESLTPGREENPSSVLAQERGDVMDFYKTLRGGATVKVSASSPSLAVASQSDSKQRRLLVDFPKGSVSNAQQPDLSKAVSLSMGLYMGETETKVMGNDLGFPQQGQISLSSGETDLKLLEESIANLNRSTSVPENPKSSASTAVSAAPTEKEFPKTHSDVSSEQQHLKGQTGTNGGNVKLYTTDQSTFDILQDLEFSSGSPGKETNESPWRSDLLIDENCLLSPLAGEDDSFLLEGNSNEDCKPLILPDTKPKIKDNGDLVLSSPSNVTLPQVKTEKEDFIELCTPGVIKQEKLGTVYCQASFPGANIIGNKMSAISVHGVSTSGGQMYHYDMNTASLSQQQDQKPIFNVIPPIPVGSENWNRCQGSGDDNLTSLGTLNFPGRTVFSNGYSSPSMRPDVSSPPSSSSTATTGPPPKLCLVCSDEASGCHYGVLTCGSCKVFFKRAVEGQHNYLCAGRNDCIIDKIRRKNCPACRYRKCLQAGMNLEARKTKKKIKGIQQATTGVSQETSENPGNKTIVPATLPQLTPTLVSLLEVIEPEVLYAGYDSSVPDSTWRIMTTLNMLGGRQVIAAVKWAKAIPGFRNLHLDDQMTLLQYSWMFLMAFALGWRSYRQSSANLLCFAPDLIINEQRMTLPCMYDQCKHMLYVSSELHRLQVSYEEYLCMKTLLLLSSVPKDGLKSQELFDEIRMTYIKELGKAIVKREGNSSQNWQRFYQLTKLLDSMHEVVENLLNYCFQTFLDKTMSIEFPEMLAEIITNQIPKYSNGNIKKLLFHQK
Experiment: qHTS assay for small molecule agonists of glucocorticoid receptor signaling (AID 588532; active = well fitted curve in the direction sought with a large enough effect in the signal ratio, with a control signal flat; the % refers to the signal ratio;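 also: 100% = dexamethasone at 0.1 µM and 0% = DMSO only wells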)
Settings: HeLa MMTV-bla, beta-lactamase ratio, agonist, 18 h; active compounds read high; percent of dexamethasone control, DMSO zero
How it was run: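 Stimulation of a glucocorticoid response element-driven beta-lactamase gene was measured in HeLa cells. Responses were scaled between DMSO basal and 0.1 uM dexamethasone, then fitted for half-maximal stimulation.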

| Structure (SMILES) | activation |
| --- | --- |
| C=C(C)[C@H]1CC=C(C)C(=O)C1 | -5.14% and -7.53% |
| COS(C)(=O)=O | -1.66% |
| CC1=CC(=O)CC(C)(C)C1(O)/C=C/C(C)=C\C(=O)O (configuration not stated) | 1.52% |
| C=CC(C)(O)CCC=C(C)C (configuration not stated) | -2.85% and -11.4% |

Molecular target: Glucocorticoid receptor (Homo sapiens) (UniProt P04150)
Experiment: qHTS assay for small molecule antagonists of glucocorticoid receptor signaling (AID 588533; active = well fitted inhibition curve with a large enough effect in the signal ratio, with a control signal flat, not every such curve was filed as active; the % refers to the signal ratio;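 also: cells stimulated with 2 nM dexamethasone as agonist; % is scaled to controls: 0 for no effect and ±100 for the full control effect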)
Settings: HeLa MMTV-bla, GRE beta-lactamase ratio, antagonist mode, 18 h; series mostly up to 76.8 µM; activity change, negative = inhibition: at the top concentration
How it was run: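 Antagonist-mode qHTS: compound titrations added to GRE-bla HeLa cells, then dexamethasone 2 nM final; 18 h, 37 C. CCF4 FRET fluorescence normalized to dexamethasone and DMSO; IC50 from Hill fit.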

| Structure (SMILES) | outcome | activity change, negative = inhibition [%] |
| --- | --- | --- |
| C=C(C)[C@H]1CC=C(C)C(=O)C1 | inactive |  |
| COS(C)(=O)=O |  | -2.45 |
| CC1=CC(=O)CC(C)(C)C1(O)/C=C/C(C)=C\C(=O)O (configuration not stated) |  | -28.5 |
| C=CC(C)(O)CCC=C(C)C (configuration not stated) |  | -5.47 |
